Screening results as filed in PubChem BioAssay.
MCF10A rerep: A quantitative high throughput screen for small molecules that induce DNA re-replication in MCF 10a normal breast cells | MCF 10A DNA re-replication, Hoechst nuclear intensity, 48 h | Potency, µM (highest dose often 46.1 µM), for inactives: at the highest dose activity, positive = re-replication, most hits filed as activators | 350,000 tested, 2.9% active | AID 624296, 2012; also: potency is read from the fitted curve at half-maximal effect; % of control where 0% means no effect; nearly all actives have a fitted effect of over 50% in size
IL1B secr inh: qHTS for Inhibitors of Inflammasome Signaling: IL-1-beta AlphaLISA Primary Screen | 360,000 tested, 4.7% active | activity change, % at 57.5 µM | THP-1 LPS/ATP IL-1B secretion, AlphaLISA, 16 h; hits give low values | AID 743279, 2014; in the data active = activity change below about -50%; inconclusive = mostly about -30% to -49%; also: % is scaled to controls: 0 for no effect and ±100 for the full control effect
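Secreted IL-1B measured by AlphaLISA bead assay after 16 h compound exposure of THP-1 cells; compounds (final up to 57.5 uM) added 1 h before LPS (250 ng/mL) and ATP (1.25 mM) stimulation; lower signal means less secretion.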
SW480 rerep: A quantitative high throughput screen for small molecules that induce DNA re-replication in SW480 colon adenocarcinoma cells; AID 624297, 2012; SW480 DNA re-replication, Hoechst DNA content imaging, 48 h; 340,000 tested, 1.8% active; Potency, µM (series often up to 46.1 µM), inactives show at the top dose re-replication activation, hits mostly activators; also: potency is read from the fitted curve at half-maximal effect; % of control where 0% means no effect; nearly all actives have a fitted effect of over 55% in size
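First, 250 cells per well were seeded. Next, compound or vehicle (23 nL) was pinned in, plates sat 48 hr at 37 C. Finally Hoechst was added for 40 min before fluorescence scanning.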
Chronic BCR inh: qHTS Assay to Find Inhibitors of Chronic Active B-Cell Receptor Signaling; ABC-DLBCL IkBa-CBG/CBR reporter, luminescence ratio, 4 h; Potency, µM (titrated, usually from 46.1 µM), for inactives: at the highest dose activity change, negative = inhibition, usual class: inhibitors; AID 493014, 2011; 340,000 tested, 0.05% active; active = well fitted inhibition curve with a large enough effect in the signal ratio, with a control signal flat, not every such curve was filed as active; inconclusive = small, poorly fitted or top-dose-only effect, or effect the other way, or a change in a side signal; the % refers to the signal ratio;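 also: potency is read from the fitted curve at half-maximal effect; plate controls were basal doxycycline-induced cells for no effect and cells given 10 µM MG132 for full effect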
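TMD8 ABC-DLBCL cells carrying doxycycline-inducible green luciferase fused to IkappaBalpha plus unfused red luciferase were exposed to compounds (up to 46 uM) for 4 hrs at 37C. Activity came from the overlap-corrected green/red luminescence ratio.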
TDP1 cell noCPT: qHTS for Inhibitors of human tyrosyl-DNA phosphodiesterase 1 (TDP1): qHTS in cells in absence of CPT; DT40 Tdp1-/- hTDP1 cells, no CPT, ATP luminescence, 48 h; AID 686978, 2013; Potency, µM (top dose mostly 46.2 µM), for the others: at the highest dose activity change, negative = growth inhibition, actives largely listed as inhibitors; 420,000 tested, 15% active; also: potency is read from the fitted curve at half-maximal effect; % is scaled to controls: 0 for no effect and ±100 for the full control effect; nearly all actives have a fitted effect of over 55% in size
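DT40 Tdp1-/-;hTDP1 cells, no CPT (DMSO vehicle only), 400 cells/well; compounds pin-transferred; ≥48 hr, 37 °C; CellTiter-Glo 30 min RT dark, luminescence read.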
DT40 TDP1 CPT: qHTS for Inhibitors of human tyrosyl-DNA phosphodiesterase 1 (TDP1): qHTS in cells in presence of CPT | chicken DT40 Tdp1-/-;hTDP1 cells + 20 nM CPT, ATP luminescence, 48 h | 420,000 tested, 12% active | Potency, µM (titrated, usually from 46.2 µM), for the others: at the highest dose activity change, negative = growth inhibition, hits mostly inhibitors; also: potency is read from the fitted curve at half-maximal effect; % is scaled to controls: 0 for no effect and ±100 for the full control effect; nearly all actives have a fitted effect of over 55% in size
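Chicken DT40 Tdp1-/- cells complemented with human TDP1, 400 cells/well, exposed to compounds plus 20 nM camptothecin for at least 48 h at 37 C; viability read as ATP content by CellTiter-Glo luminescence.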
Active calls of the source: *; ? = inconclusive; nt = no result shown; [ ] = dose if it differs, or a comment. Sampled rows, rich in hits. Any-hit rate of the full collection: about 19%. Unless noted, calls follow the shape of the dose curve; as a rule, active = well fitted curve in the direction sought with a large enough effect; inconclusive = small, poorly fitted or top-dose-only effect, or another doubt; inactive = no such curve, though single readings can be large; an effect the other way counts as inactive or inconclusive.

SMILES	MCF10A rerep	IL1B secr inh	SW480 rerep	Chronic BCR inh	TDP1 cell noCPT	DT40 TDP1 CPT
OCC1OC(Nc2ccccc2C=NO)C(O)C1O (configuration not stated)	nt	55	nt	nt	-7%	4%
CCNC(=O)C1(C)CCCN(Cc2cc3ccccc3o2)C1 (configuration not stated)	nt	28	nt	nt	?	?
O=C1OCCN1C(=O)[C@H]1[C@H](c2ccccc2)C(c2ccccc2)=NN1c1ccccc1	21µM*	-7	-5%	-2%	-19%	?
O=C1C=C(c2ccc(CO)cc2)C[C@@H](c2ccc3c(c2)OCO3)C1	0.58µM*	?	-21%	-4%	?	?
Cc1cccc(C(C)C)c1NC(=O)C(C)OC(=O)Cc1n[nH]c(=O)c2ccccc12 (configuration not stated)	-1%	3	-6%	0%	-9%	-17%
Cc1ccc(S(=O)(=O)N2CCN(C(=O)COC(=O)c3cnc(C)cn3)CC2)c(C)c1	1%	2	3%	2%	-3%	12%
CN1/C(=C\C(=O)CSc2nnc(NCc3ccccc3)s2)C(C)(C)c2ccccc21	18µM*	2	10%	?	?	15µM*
O=[N+]([O-])c1ccc(N/N=C/c2ccccc2O)cc1	133%	-18	?	?	8.2µM*	13µM*
Cc1ccccc1NC(=O)CN1C(=O)C2(SCC(=O)N2c2ccc(F)cc2)c2ccccc21 (configuration not stated)	nt	nt	nt	nt	-19%	-17%
O=[N+]([O-])c1ccc(CN2CCN(c3nc4ccccc4s3)CC2)cc1	-1%	-18	-14%	0%	-12%	-7%
CN1C=CC(=C[N+](=O)[O-])N(C)C1=O	nt	0	nt	nt	4%	-14%
Cc1cccc(-n2nnc(-c3nc(-c4ccccc4)no3)c2N)c1C	nt	nt	nt	?	-23%	-11%
CCOc1ccccc1NC(=O)/C=C/C(N)=O	-3%	-103*	-2%	?	4.1µM*	4.1µM*
C(=C\c1ccccc1)/CN1CCN(C(c2ccccc2)c2nnnn2C2CCCCC2)CC1 (configuration not stated)	nt	-29	nt	nt	13µM*	?
Cc1ccccc1Nc1c(-c2cccnc2)nc2ccccn12	0%	?	?	6%	?	21µM*
CCCC[n+]1c(/C=C/c2ccc(N(C)C)cc2)sc2ccccc21	nt	nt	nt	nt	0.1µM*	0.025µM*
CCOC(=O)N1CCN(Cc2nc3ccc([N+](=O)[O-])cc3c(=O)n2-c2ccc(OC)cc2OC)CC1	?	41	10%	0%	?	?
CC1CC(C)CN(CC(O)COCc2ccccc2F)C1 (configuration not stated)	-2%	-21	-7%	4%	-2%	1%
CCN(C(=O)C(C)OC(=O)c1nn(-c2ccccc2C(F)(F)F)cc1O)c1ccccc1 (configuration not stated)	0%	12	5%	1%	-18%	-12%
COc1ccc(N2CCN(C(=O)c3cc(-c4ccc(C)c(F)c4)on3)CC2)cc1	nt	nt	nt	nt	0%	-4%
CC[C@@H](C)[C@@H]1CN([C@@H](C)CN2CCC[C@H]2CN2C(N)=NC[C@@H]2Cc2ccccc2)C(=N)N1CCCC1CCCC1	-11%	-63*	-9%	0%	?	?
Cc1ccc(N2CCN(S(=O)(=O)c3cccc4ccccc34)CC2)cc1Cl	nt	nt	nt	nt	-21%	-26%
COc1ccc(C(=O)/C=C/c2ccsc2)cc1CSCC(=O)O	18µM*	-69*	?	?	12µM*	9.2µM*
CC(C)(O)C#Cc1ccc(CN2CCc3nnc(CCNC(=O)c4ccco4)n3CC2)cc1	nt	nt	nt	nt	-11%	2%[9.04 µM]
C[C@H]1C[C@]2(O[C@@H]2C)C(=O)O[C@@H]2CCN(C)C/C=C(/COC(=O)[C@]1(C)O)C2=O	nt	nt	nt	nt	4%	-5%
SMILES	MCF10A rerep	IL1B secr inh	SW480 rerep	Chronic BCR inh	TDP1 cell noCPT	DT40 TDP1 CPT
CN(CC(=O)Nc1ccccc1Cl)C1CCS(=O)(=O)C1 (configuration not stated)	-3%	27	0%	2%	1%	-2%
Cc1ccc(NC(=O)c2ccccc2NS(=O)(=O)c2ccc(Cl)s2)cc1S(=O)(=O)N1CCOCC1	7.3µM*	?	2%	?	12µM*	13µM*
COc1cccc(-c2csc(N3CCN(C(=S)Nc4ccccc4Cl)CC3)n2)c1	-3%	-9	0%	2%	?	-9%
COc1ccc(-n2c(C)cc(C(=O)CSc3ccc(NC(C)=O)cc3)c2C)cc1	16µM*	10	13%	-18%	?	?
COc1cccc(CNC(=O)CN(C)S(=O)(=O)c2ccc3c(c2)n(C)c(=O)c(=O)n3C)c1	-3%	-3	1%	1%	19%	6%
CCOc1ccc(-c2c(=O)n(OCc3nc4ccccc4[nH]3)c3ccccc3[n+]2[O-])cc1	?	nt	?	?	23µM*	?
C/C(=N\N=C(N)N)c1cccc(Cl)c1	0%	-57*	-3%	-2%	8.2µM*	16µM*
O=C(Nc1ccc(Cl)cc1)Nc1nnc(CSCc2ccccc2Cl)s1	123%	11	3%	?	12µM*	16µM*
COc1ccc(-c2nnc(SCC(=O)N(C)C3CCS(=O)(=O)C3)n2CC(C)C)cc1 (configuration not stated)	nt	-6	nt	nt	-4%	-17%
CC(C(=O)c1ccc(-c2ccccc2)cc1)[n+]1ccccc1 (configuration not stated)	19%	-13	1%	6%	2.1µM*	2.6µM*
CCOc1ccc(C(=O)C(C)OC(=O)c2nc(Cl)ccc2Cl)cc1 (configuration not stated)	1%	2	4%	11%	-15%	?
COc1ccc(-c2nsc(C(=O)N(c3ccc(F)cc3)C(C(=O)NC3CCCC3)c3ccc(OC)cc3)c2N)cc1 (configuration not stated)	-2%	-3	3%	-9%	16µM*	16µM*
CCN(CC)C(=O)C1=C(C)N(Cc2ccc(C(C)(C)C)cc2)C(=O)C(CC(=O)NCCCCc2ccccc2)C1 (configuration not stated)	nt	?	nt	nt	?	-103%
COC(=O)c1ccccc1NC(=O)Cn1nc(C)c2nn(-c3ccc(Cl)cc3)c(C)c2c1=O	nt	nt	nt	nt	26µM*	21µM*
COc1ccc(C(=O)Nc2nc(-c3ccc([N+](=O)[O-])cc3)c(-c3ccc(OC)cc3)s2)cc1	?	5	6%	-4%	10µM*	?
